# Measurements from PubChem BioAssay (Tox21).
# Where “and” joins values, the source holds several entries; their conditions need not be identical. Equal entries are not always repeated. A number with no mark means an inactive call. Inconclusive results are not listed. A call without a number means that no potency is given here. Where a structure was tested more than once in an assay, its records may differ in their call. Calls of active or inactive are those of the source. Unless noted, the call rests on the fitted dose curve; in most records, active means well fitted curve in the direction sought with a large enough effect in the repeat runs; inconclusive means weak or mixed curves; inactive means no such curve, though single readings can be large; an effect the other way counts as inactive or inconclusive.
# What was measured:
# [1] = qHTS assay to identify small molecule agonists of the estrogen receptor alpha (ER-alpha) signaling pathway in the presence of an antagonist - cell viability counter screen (AID 1259386);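 further: series mostly up to about 92 µM; cells exposed to compounds for 22 h at 37 °C before the viability read; nearly all actives have a fitted effect of over 30% in size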
# Procedure, shortened: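 Using estrogen-depleted VM7Luc4E2 cells, the 15-concentration compound series was applied together with 10.0nM ICI-182,780 and incubated 22hr at 37C/5% CO2. Cell viability was then scored by CellTiter-Fluor.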
# [2] = molecular target: Progesterone receptor (Homo sapiens) (UniProt P06401); assay: qHTS assay to identify small molecule agonists of the progesterone receptor (PR) signaling pathway (AID 1346784; calls by dose curve; further: nearly all actives have a fitted effect of over 30% in size; further: potency means the concentration at half of the fitted maximal effect)
# Procedure, shortened: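 PR-UAS-bla HEK 293T cells (beta-lactamase reporter under UAS) in 2% charcoal-stripped FBS, dosed with 23 nL compound after 6 hr, incubated 16hr at 37C. LiveBLAzer B/G FRET substrate added, fluorescence read after 2 hours.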
# [3] = molecular target: Progesterone receptor (Homo sapiens) (UniProt P06401); assay: qHTS assay to identify small molecule antagonists of the progesterone receptor (PR) signaling pathway (AID 1346795; active means well fitted inhibition curve with a large enough effect in the signal ratio in the repeat runs, not every such curve was filed as active; the % refers to the signal ratio)
# Procedure, shortened: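 PR-UAS-bla HEK293T cells with beta-lactamase reporter under UAS control, in 2% charcoal-stripped FBS, treated with compounds plus 1 nM promegestone (R5020, final) for 16 hr at 37C. Read-out: FRET beta-lactamase substrate fluorescence after 2 hr at room temperature.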
# [4] = qHTS assay to identify small molecule antagonists of the progesterone receptor (PR) signaling pathway - cell viability counter screen (AID 1346798); further: series mostly up to about 92 µM; nearly all actives have a fitted effect of over 50% in size
# Procedure, shortened: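 PR-UAS-bla HEK293T cells, 3,000/well in 2% charcoal-stripped FBS medium, dosed with compounds plus R5020 agonist and incubated 16 h at 37C. Viability then measured in the same wells by CellTiter-Glo luminescence after 30 min at RT.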
# [5] = qHTS assay to identify small molecule antagonists of the TGF-beta/Smad signaling pathway - cell viability counter screen (AID 1346824); further: nearly all actives have a fitted effect of over 50% in size
# Procedure, shortened: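 Cytotoxicity counter-screen run in the same wells as the beta-lactamase Smad reporter read: CellTiter-Glo luminescence after 30 min at room temperature. HEK 293T SBE-bla cells had 5 hr compound exposure at 37 C with TGF-beta1 (0.25 ng/mL stock).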
# [6] = qHTS assay to identify small molecule agonists of the TGF-beta/Smad signaling pathway - cell viability counter screen (AID 1346829); further: top concentration of the series differs between compounds; nearly all actives have a fitted effect of over 45% in size
# Procedure, shortened: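 Compound-treated SBE-bla HEK 293T cells (5 hr, 37 C) were assessed for viability with CellTiter-Glo in parallel with the reporter read.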
# [7] = qHTS assay to identify small molecule agonists of the TGF-beta/Smad signaling pathway (AID 1346859; active means well fitted activation curve with a large enough effect in the signal ratio in the repeat runs, not every such curve was filed as active; the % refers to the signal ratio; further: series mostly up to about 77 µM)
# Procedure, shortened: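 SBE-bla HEK293T cells plated overnight, then compound exposure for 5 h at 37 C. Beta-lactamase reporter read with LiveBLAzer B/G FRET substrate after 2 h at room temperature, fluorescence at 405 nm excitation, 460/530 nm emission.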
# [8] = molecular target: Thyrotropin-releasing hormone receptor (Homo sapiens) (UniProt P34981); assay: qHTS assay to identify small molecule agonists of the thyrotropin-releasing hormone receptor (TRHR) signaling pathway (AID 1346891; calls by dose curve; further: series mostly up to about 58 µM)
# Procedure, shortened: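 HEK293 cells expressing TRHR plated 18 h at 37 C/5% CO2, calcium dye-loaded 2 h at 37 C, then compound added (agonist mode); kinetic calcium fluorescence read 3 min at 1 s intervals; 15 concentrations in triplicate.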
# [9] = Human pregnane X receptor (PXR) small molecule agonists, qHTS cell viability counter screen (AID 1346977); further: nearly all actives have a fitted effect of over 50% in size
# Procedure, shortened: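 PXR-Luc HepG2 cells (2,000/well, 5% charcoal-stripped FBS) preincubated 5 hr, then exposed to compounds 24 hr at 37 C. Viability read in the same wells by CellTiter-Fluor fluorescence, reagent added at 23 hr, 1 hr incubation.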
# [10] = Caspase-3/7 induction in HepG2 cells by small molecules, qHTS assay (AID 1346978); further: nearly all actives have a fitted effect of over 15% in size
# Procedure, shortened: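 Caspase-3/7 induction was measured by Caspase-Glo 3/7 luminescence (30 min, room temperature) after a 17 hr compound exposure of wild-type HepG2 cells seeded at 2,000 per well and pre-incubated 5 hr.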
# [11] = Caspase-3/7 induction in CHO-K1 cells by small molecules, qHTS cell viability counter screen (AID 1346979); further: nearly all actives have a fitted effect of over 35% in size
# Procedure, shortened: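 Wild-type CHO-K1 cells (1,500/well) treated with compound after 5 h plating; after 16 h at 37C, viability read as CellTiter-Fluor fluorescence following 1 h reagent incubation, in the same wells as the caspase read.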
# [12] = Caspase-3/7 induction in CHO-K1 cells by small molecules, qHTS assay (AID 1346980); further: nearly all actives have a fitted effect of over 15% in size
# Procedure, shortened: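 Luminescent Caspase-Glo 3/7 read (30min, room temperature) quantified apoptosis induction. Cells were wild-type CHO-K1, treated with compound for 17hr at 37 C and 5% CO2.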
# [13] = Caspase-3/7 induction in HepG2 cells by small molecules, qHTS cell viability counter screen (AID 1346981); further: series mostly up to about 92 µM; nearly all actives have a fitted effect of over 30% in size
# Procedure, shortened: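 After a 5-hr attachment period at 37 C and 5% CO2, wild-type HepG2 cells received compounds in DMSO. Sixteen hours later CellTiter-Fluor was dispensed and the fluorescent signal quantified after a further hour.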
# [14] = molecular target: Nuclear receptor subfamily 1 group I member 2 (Homo sapiens) (UniProt O75469); assay: Human pregnane X receptor (PXR) small molecule agonists, qHTS assay (AID 1346982); further: nearly all actives have a fitted effect of over 35% in size
# Procedure, shortened: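 Tox21 qHTS; PXR-Luc HepG2; compounds pinned from DMSO; 24 hr, 37 C; ONE-Glo luciferase detection, 30 min room temperature.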
# [15] = molecular target: Nuclear receptor subfamily 1 group I member 2 (Rattus norvegicus) (UniProt Q9R1A7); assay: Rat pregnane X receptor (rPXR) activation by small molecules, qHTS assay (AID 1346983); conditions: rPXR luciferase reporter cells, One-Glo luminescence, 24 h; active compounds read high; further: nearly all actives have a fitted effect of over 20% in size
# Procedure, shortened: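 Luminescent readout (One-Glo luciferase, 30 min room temperature) followed 24 hr compound treatment at 37 C of rPXR cells plated 2,000 per well and preincubated 5hr; qHTS format with compounds delivered in DMSO.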
# [16] = molecular target: Nuclear receptor subfamily 1 group I member 2 (Homo sapiens) (UniProt O75469); assay: CYP3A4 induction through human pregnane X receptor (PXR) by small molecules, qHTS assay (AID 1346984); further: nearly all actives have a fitted effect of over 40% in size
# Procedure, shortened: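 Cells (DPX-2; HepG2 with PXR element plus CYP3A4-promoter luciferase) settled 5hr, then were treated 24hr at 37C. A 3hr, 3uM-final Luciferin-IPA step preceded luminescence measurement with One-Glo.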
# [17] = molecular target: Nuclear receptor subfamily 1 group I member 2 (Homo sapiens) (UniProt O75469); assay: Human pregnane X receptor (PXR) activation by small molecules, qHTS assay (AID 1346985); further: nearly all actives have a fitted effect of over 40% in size
# Procedure, shortened: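 DPX-2 cells (HepG2 co-transfected with a PXR response element and a CYP3A4-promoter luciferase construct) were seeded at 2,000 per well, rested 5 hr at 37C, then exposed to DMSO-dissolved compounds for 24 hr. Activation was read as luciferase luminescence.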
# [18] = molecular target: Cytochrome P450 2D6 (Homo sapiens) (UniProt P10635); assay: Cytochrome P450 Family 2 Subfamily D Member 6 (CYP2D6) small molecule antagonists: luciferase reporter qHTS assay (AID 1671196); further: nearly all actives have a fitted effect of over 50% in size; further: potency means the concentration at half of the fitted maximal effect
# Procedure, shortened: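 Room-temperature luminescent CYP2D6 activity assay: compound preincubated 10 min with enzyme–substrate mix, NADPH-initiated reaction 1 h, detection reagent 20 min before reading.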
# [19] = qHTS assay to identify small molecule agonists of the progesterone receptor (PR) signaling pathway - cell viability counter screen (AID 1346799; calls by dose curve; further: nearly all actives have a fitted effect of over 45% in size)
# Procedure, shortened: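 Counter screen in the PR-UAS-bla HEK293T wells (2% charcoal-stripped FBS, 16 h compound exposure at 37 C) after the bla read. CellTiter-Glo added, 30 min at room temperature, luminescence read as cell viability.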
# [20] = molecular target: Thyrotropin-releasing hormone receptor (Homo sapiens) (UniProt P34981); assay: qHTS assay to identify small molecule antagonists of the thyrotropin-releasing hormone receptor (TRHR) signaling pathway (AID 1346877; active means well fitted inhibition curve with a large enough effect in the repeat runs, not every such curve was filed as active; further: series mostly up to about 51 µM)
# Procedure, shortened: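 Calcium signal in dye-loaded TRHR/HEK293 cells; compounds added 5 min before TRH (1 nM final); fluorescence monitored 3 min at 1 s steps.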
# Sequence of Progesterone receptor (Homo sapiens) (P06401 whole entry, looked up): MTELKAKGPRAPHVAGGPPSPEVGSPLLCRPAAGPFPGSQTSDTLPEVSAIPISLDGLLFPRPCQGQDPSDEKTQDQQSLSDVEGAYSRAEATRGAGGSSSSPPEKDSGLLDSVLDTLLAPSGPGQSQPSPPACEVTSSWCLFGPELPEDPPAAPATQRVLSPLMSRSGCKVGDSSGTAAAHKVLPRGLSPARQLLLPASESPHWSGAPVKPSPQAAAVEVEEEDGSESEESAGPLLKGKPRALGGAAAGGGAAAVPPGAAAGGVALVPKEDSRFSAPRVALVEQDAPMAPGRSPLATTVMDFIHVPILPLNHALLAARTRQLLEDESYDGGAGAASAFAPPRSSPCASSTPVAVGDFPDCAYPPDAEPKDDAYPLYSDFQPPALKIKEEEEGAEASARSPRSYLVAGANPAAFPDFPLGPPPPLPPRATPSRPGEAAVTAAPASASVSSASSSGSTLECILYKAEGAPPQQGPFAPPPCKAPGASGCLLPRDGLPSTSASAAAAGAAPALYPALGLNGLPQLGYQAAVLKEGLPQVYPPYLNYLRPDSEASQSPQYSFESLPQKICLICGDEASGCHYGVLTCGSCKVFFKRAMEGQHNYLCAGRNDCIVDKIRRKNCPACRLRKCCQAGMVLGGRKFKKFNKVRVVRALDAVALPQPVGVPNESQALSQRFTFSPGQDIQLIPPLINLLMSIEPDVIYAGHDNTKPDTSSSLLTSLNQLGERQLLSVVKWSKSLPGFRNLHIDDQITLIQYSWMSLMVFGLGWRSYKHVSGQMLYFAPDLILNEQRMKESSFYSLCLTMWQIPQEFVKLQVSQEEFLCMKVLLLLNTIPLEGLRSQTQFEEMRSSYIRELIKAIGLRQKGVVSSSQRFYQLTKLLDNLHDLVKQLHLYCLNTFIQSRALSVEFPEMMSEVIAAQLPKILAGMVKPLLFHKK
# Sequence of Cytochrome P450 2D6 (Homo sapiens) (P10635 whole entry, looked up): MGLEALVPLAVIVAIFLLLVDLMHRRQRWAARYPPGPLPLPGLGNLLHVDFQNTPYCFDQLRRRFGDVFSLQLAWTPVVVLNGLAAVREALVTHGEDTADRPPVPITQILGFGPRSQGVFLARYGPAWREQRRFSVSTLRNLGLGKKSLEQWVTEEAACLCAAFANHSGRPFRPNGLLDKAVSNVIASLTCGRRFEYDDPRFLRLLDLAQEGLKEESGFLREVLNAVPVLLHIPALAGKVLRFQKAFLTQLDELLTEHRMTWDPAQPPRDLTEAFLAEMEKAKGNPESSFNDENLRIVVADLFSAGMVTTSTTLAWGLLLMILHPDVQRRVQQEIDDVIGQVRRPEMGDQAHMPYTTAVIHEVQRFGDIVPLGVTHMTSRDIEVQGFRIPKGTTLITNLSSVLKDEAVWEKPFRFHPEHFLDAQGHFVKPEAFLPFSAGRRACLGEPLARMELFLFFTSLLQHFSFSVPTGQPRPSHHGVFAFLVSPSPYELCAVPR
# Sequence of Thyrotropin-releasing hormone receptor (Homo sapiens) (P34981 whole entry, looked up): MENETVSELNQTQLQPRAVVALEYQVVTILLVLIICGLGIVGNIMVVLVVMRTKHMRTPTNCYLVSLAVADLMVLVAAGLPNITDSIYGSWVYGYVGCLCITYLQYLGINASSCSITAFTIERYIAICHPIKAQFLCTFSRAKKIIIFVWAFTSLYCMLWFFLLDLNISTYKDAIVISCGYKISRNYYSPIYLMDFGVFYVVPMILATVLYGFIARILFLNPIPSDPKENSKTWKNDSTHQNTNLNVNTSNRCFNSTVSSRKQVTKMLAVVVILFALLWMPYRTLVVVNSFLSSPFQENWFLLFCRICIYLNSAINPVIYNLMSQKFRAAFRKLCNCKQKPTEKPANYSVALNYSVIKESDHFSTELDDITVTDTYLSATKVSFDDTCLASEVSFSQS
# Sequence of Nuclear receptor subfamily 1 group I member 2 (Homo sapiens) (O75469 whole entry, looked up): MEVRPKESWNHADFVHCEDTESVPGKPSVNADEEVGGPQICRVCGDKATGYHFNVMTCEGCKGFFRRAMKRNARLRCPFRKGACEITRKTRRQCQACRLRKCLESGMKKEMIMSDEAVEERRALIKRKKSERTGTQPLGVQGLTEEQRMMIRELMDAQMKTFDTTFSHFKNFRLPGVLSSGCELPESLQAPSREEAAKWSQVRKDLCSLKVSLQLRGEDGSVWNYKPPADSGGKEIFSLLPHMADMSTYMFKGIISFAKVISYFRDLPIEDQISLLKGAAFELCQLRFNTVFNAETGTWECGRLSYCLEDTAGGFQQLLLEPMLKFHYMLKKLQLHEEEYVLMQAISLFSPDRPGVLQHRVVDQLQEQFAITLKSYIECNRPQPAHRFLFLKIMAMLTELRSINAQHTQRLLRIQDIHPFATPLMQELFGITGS
# Sequence of Nuclear receptor subfamily 1 group I member 2 (Rattus norvegicus) (Q9R1A7 whole entry, looked up): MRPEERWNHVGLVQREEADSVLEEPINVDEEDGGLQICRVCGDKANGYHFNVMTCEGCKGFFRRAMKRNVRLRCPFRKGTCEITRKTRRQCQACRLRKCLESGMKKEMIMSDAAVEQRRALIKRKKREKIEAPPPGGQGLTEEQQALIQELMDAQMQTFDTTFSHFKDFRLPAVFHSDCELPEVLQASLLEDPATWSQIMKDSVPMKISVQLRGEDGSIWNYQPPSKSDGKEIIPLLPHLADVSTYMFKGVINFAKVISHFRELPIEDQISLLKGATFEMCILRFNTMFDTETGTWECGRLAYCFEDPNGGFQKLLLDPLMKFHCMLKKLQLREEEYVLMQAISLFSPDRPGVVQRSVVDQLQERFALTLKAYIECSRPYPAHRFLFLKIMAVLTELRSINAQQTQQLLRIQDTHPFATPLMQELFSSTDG
structure (smiles),measurement,setting,value
OCc1ccc(Cl)cc1Cl,Potency,[1],inactive
same,Potency,[2],inactive
same,Potency,[3],inactive
same,Potency,[4],inactive
same,Potency,[5],inactive
same,Potency,[6],inactive
same,Potency,[7],inactive
same,outcome,[8],inactive
same,Potency,[9],inactive
same,Potency,[10],inactive
same,Potency,[11],inactive
same,Potency,[12],inactive
same,Potency,[13],inactive
same,Potency,[14],inactive
same,max activation,[15],-2.12%
same,Potency,[16],inactive
same,outcome,[17],inactive
same,Potency,[18],inactive
CC(=O)OC(C)(C)C1CC=C(C)CC1 (stereo unspecified),Potency,[1],inactive
same,Potency,[2],inactive
same,Potency,[3],inactive
same,Potency,[4],inactive
same,Potency,[19],inactive
same,Potency,[5],inactive
same,Potency,[6],inactive
same,Potency,[7],inactive
same,outcome,[8],inactive
same,Potency,[9],inactive
same,Potency,[10],inactive
same,Potency,[11],inactive
same,Potency,[12],inactive
same,Potency,[13],inactive
same,Potency,[14],inactive
CCn1cc(C(=O)O)c(=O)c2cc3c(cc21)OCO3,Potency,[1],inactive
same,Potency,[2],1240 nM (active)
same,activation,[2],-1.39% [at 19 µM]
same,Potency,[3],inactive
same,Potency,[4],inactive
same,Potency,[5],inactive
same,Potency,[6],inactive
same,Potency,[7],inactive
same,Potency,[20],inactive
same,outcome,[8],inactive
same,Potency,[9],inactive
same,Potency,[10],inactive
same,Potency,[11],inactive
same,Potency,[12],inactive
same,Potency,[13],inactive
same,Potency,[14],inactive
same,Potency,[18],inactive
Brc1ccc(Oc2ccc(Br)cc2)cc1,Potency,[1],inactive
same,Potency,[2],inactive
same,Potency,[3],inactive
same,Potency,[4],inactive
same,Potency,[5],inactive
same,Potency,[6],inactive
same,Potency,[7],inactive
same,Potency,[9],inactive
same,Potency,[10],inactive
same,Potency,[11],inactive
same,Potency,[12],inactive
same,Potency,[13],inactive
same,Potency,[14],inactive
same,Potency,[18],inactive
COc1ccccc1[N+](=O)[O-],Potency,[1],inactive
same,Potency,[2],inactive
same,Potency,[3],inactive
same,Potency,[4],inactive
same,Potency,[19],inactive
same,Potency,[5],inactive
same,Potency,[6],inactive
same,Potency,[7],inactive
same,Potency,[20],inactive
same,Potency,[9],inactive
same,Potency,[10],inactive
same,Potency,[11],inactive
same,Potency,[12],inactive
same,Potency,[13],inactive
same,Potency,[14],inactive
same,Potency,[18],inactive
COc1ccc(N)c(OC)c1,Potency,[1],inactive
same,Potency,[2],inactive
same,Potency,[3],inactive
same,Potency,[4],inactive
same,Potency,[19],inactive
same,Potency,[5],inactive
same,Potency,[6],inactive
same,Potency,[9],inactive
same,Potency,[10],inactive
same,Potency,[11],inactive
same,Potency,[12],inactive
same,Potency,[13],inactive
same,Potency,[14],inactive
same,Potency,[18],1.53 µM (active) and 17.8 µM (active)
C=C(C)CC(C)(C)C,Potency,[1],inactive
same,Potency,[2],inactive
same,Potency,[3],inactive
same,Potency,[4],inactive
same,Potency,[19],inactive
same,Potency,[5],inactive
same,Potency,[6],inactive
same,Potency,[7],inactive
same,Potency,[20],inactive
same,Potency,[9],inactive
same,Potency,[10],inactive
same,Potency,[11],inactive
same,Potency,[13],inactive
same,Potency,[14],inactive
same,Potency,[18],inactive
Cc1ccccc1C=O,Potency,[1],inactive
same,Potency,[2],inactive
same,Potency,[3],inactive
same,Potency,[4],inactive
same,Potency,[19],inactive
same,Potency,[5],inactive
same,Potency,[6],inactive
same,Potency,[7],inactive
same,Potency,[20],inactive
same,outcome,[8],inactive
same,Potency,[9],inactive
same,Potency,[10],inactive
same,Potency,[11],inactive
same,Potency,[12],inactive
same,Potency,[13],inactive
same,Potency,[14],inactive
same,Potency,[18],inactive
